Laboratory results reported in PubChem BioAssay (Tox21).
Records with an inconclusive call do not appear. Active and inactive are the calls of the source. Unless noted, calls follow the shape of the dose curve; as a rule, active = well fitted curve in the direction sought with a large enough effect in the repeat runs; inconclusive = weak or mixed curves; inactive = no such curve, though single readings can be large; an effect the other way counts as inactive or inconclusive. Positions of bridges follow the written chain, without caps; N, C: chain ends. Non-standard residues stand in square brackets, D forms with d. Residues, ends and D or L forms follow the SMILES beside them. hArg = N=C(N)NCCCC[C@H](N)C(=O)O; Mpa = O=C(O)CCS

Key:
[1] = qHTS assay to identify small molecule antagonists of the TGF-beta/Smad signaling pathway - cell viability counter screen (AID 1346824); also: nearly all actives have a fitted effect of over 50% in size
Outline: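 SBE-bla HEK 293T cells were plated overnight at 37 C, then given compounds in DMSO plus TGF-beta1 (added as 0.25 ng/mL solution) for 5 hr. After the bla read, CellTiter-Glo was added to the same wells and luminescence read after 30 min at room temperature.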

[2] = qHTS assay to identify small molecule agonists of the TGF-beta/Smad signaling pathway - cell viability counter screen (AID 1346829); also: top concentration of the series differs between compounds; nearly all actives have a fitted effect of over 45% in size
Outline: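 After overnight seating at 37 C and 5% CO2, reporter cells got compounds for 5 hr and FRET substrate for 2 hr; cell viability then came from CellTiter-Glo luminescence.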

[3] = qHTS assay to identify small molecule agonists of the TGF-beta/Smad signaling pathway (AID 1346859; active = well fitted activation curve with a large enough effect in the signal ratio in the repeat runs, not every such curve was filed as active; the % refers to the signal ratio; also: series mostly up to about 77 µM)
Outline: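 SBE-bla HEK293T cells plated overnight, then compound exposure for 5 h at 37 C. Beta-lactamase reporter read with LiveBLAzer B/G FRET substrate after 2 h at room temperature, fluorescence at 405 nm excitation, 460/530 nm emission.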

[4] = molecular target: Thyrotropin-releasing hormone receptor (Homo sapiens) (UniProt P34981); experiment: qHTS assay to identify small molecule antagonists of the thyrotropin-releasing hormone receptor (TRHR) signaling pathway (AID 1346877; active = well fitted inhibition curve with a large enough effect in the repeat runs, not every such curve was filed as active; also: series mostly up to about 51 µM)
Outline: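 Intracellular calcium fluorescence, read kinetically every second over 3 min, reports TRH-evoked signalling in HEK293 cells carrying TRHR. Test compounds were added 5 min ahead of a 1 nM TRH challenge.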

[5] = molecular target: Thyrotropin-releasing hormone receptor (Homo sapiens) (UniProt P34981); experiment: qHTS assay to identify small molecule agonists of the thyrotropin-releasing hormone receptor (TRHR) signaling pathway (AID 1346891; calls by dose curve; also: series mostly up to about 58 µM)
Outline: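 HEK293 cells expressing TRHR plated 18 h at 37 C/5% CO2, calcium dye-loaded 2 h at 37 C, then compound added (agonist mode); kinetic calcium fluorescence read 3 min at 1 s intervals; 15 concentrations in triplicate.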

[6] = Human pregnane X receptor (PXR) small molecule agonists, qHTS cell viability counter screen (AID 1346977); also: nearly all actives have a fitted effect of over 50% in size
Outline: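 PXR-Luc HepG2 cells (2,000/well, 5% charcoal-stripped FBS) preincubated 5 hr, then exposed to compounds 24 hr at 37 C. Viability read in the same wells by CellTiter-Fluor fluorescence, reagent added at 23 hr, 1 hr incubation.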

[7] = Caspase-3/7 induction in HepG2 cells by small molecules, qHTS assay (AID 1346978); also: nearly all actives have a fitted effect of over 15% in size
Outline: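 Wild-type HepG2 cells (2,000/well) were settled 5 h at 37 C, 5% CO2, then exposed to compounds in DMSO for 17 h. Caspase-3/7 activity was read by luminescence 30 min after adding Caspase-Glo 3/7 reagent at room temperature.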

[8] = Caspase-3/7 induction in CHO-K1 cells by small molecules, qHTS cell viability counter screen (AID 1346979); also: nearly all actives have a fitted effect of over 35% in size; also: potency is read from the fitted curve at half-maximal effect
Outline: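 Wild-type CHO-K1 cells (1,500/well) treated with compound after 5 h plating; after 16 h at 37C, viability read as CellTiter-Fluor fluorescence following 1 h reagent incubation, in the same wells as the caspase read.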

[9] = Caspase-3/7 induction in CHO-K1 cells by small molecules, qHTS assay (AID 1346980); also: nearly all actives have a fitted effect of over 15% in size
Outline: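 Wild-type cells were seeded at 1,500 per well and settled 5 hr at 37 C, 5% CO2, then exposed to DMSO-dissolved compounds for 17 hr. Caspase-Glo 3/7 reagent was added, and luminescence was read after 30min at room temperature.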

[10] = Caspase-3/7 induction in HepG2 cells by small molecules, qHTS cell viability counter screen (AID 1346981); also: series mostly up to about 92 µM; nearly all actives have a fitted effect of over 30% in size
Outline: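 HepG2, WT, 2,000 cells/well; 5 hr pre-incubation 37 C/5% CO2; compound pin-transferred from DMSO; 16 hr exposure; CellTiter-Fluor, 1 hr; fluorescence read.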

[11] = molecular target: Nuclear receptor subfamily 1 group I member 2 (Homo sapiens) (UniProt O75469); experiment: Human pregnane X receptor (PXR) small molecule agonists, qHTS assay (AID 1346982); also: nearly all actives have a fitted effect of over 35% in size; also: potency is read from the fitted curve at half-maximal effect
Outline: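 Luciferase signal from ONE-Glo (30 min, room temperature) measured activation of hPXR-driven CYP3A4 reporter expression in PXR-Luc HepG2 cells treated with compounds for 24 hr at 37 C.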

[12] = molecular target: Nuclear receptor subfamily 1 group I member 2 (Homo sapiens) (UniProt O75469); experiment: CYP3A4 induction through human pregnane X receptor (PXR) by small molecules, qHTS assay (AID 1346984); also: nearly all actives have a fitted effect of over 40% in size
Outline: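 Luminescence readout: luciferase signal after One-Glo (30 min, room temperature), following 3 h at 37C with 3uM final Luciferin-IPA P450 substrate. Cells were DPX-2 (HepG2, PXR/CYP3A4-luc co-transfected) dosed for 24 h.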

[13] = molecular target: Nuclear receptor subfamily 1 group I member 2 (Homo sapiens) (UniProt O75469); experiment: Human pregnane X receptor (PXR) activation by small molecules, qHTS assay (AID 1346985); also: nearly all actives have a fitted effect of over 40% in size
Outline: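 DPX-2 cells (HepG2 co-transfected with a PXR response element and a CYP3A4-promoter luciferase construct) were seeded at 2,000 per well, rested 5 hr at 37C, then exposed to DMSO-dissolved compounds for 24 hr. Activation was read as luciferase luminescence.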

[14] = molecular target: Cytochrome P450 2C19 (Homo sapiens) (UniProt P33261); experiment: Cytochrome P450 Family 2 Subfamily C Member 19 (CYP2C19) small molecule antagonists: luciferase reporter qHTS assay (AID 1671197); also: nearly all actives have a fitted effect of over 65% in size; also: potency is read from the fitted curve at half-maximal effect
Outline: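 Inhibition of CYP2C19 was scored from loss of luminescence in a P450-Glo proluciferin substrate assay, NADPH-started and run 1 h at 37C, with ketoconazole as positive control.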

[15] = molecular target: Cytochrome P450 2C9 (Homo sapiens) (UniProt P11712); experiment: Cytochrome P450 Family 2 Subfamily C Member 9 (CYP2C9) small molecule antagonists: luciferase reporter qHTS assay (AID 1671198); also: nearly all actives have a fitted effect of over 50% in size; also: potency is read from the fitted curve at half-maximal effect
Outline: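 CYP2C9 activity was measured with a P450-Glo proluciferin substrate. Enzyme–substrate mix was held with compound for 10 min at room temperature, then NADPH regeneration solution was added for 1 h at 37C. Luciferin product was read as luminescence.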

[16] = molecular target: Cytochrome P450 1A2 (Homo sapiens) (UniProt P05177); experiment: Cytochrome P450 Family 1 Subfamily A Member 2 (CYP1A2) small molecule antagonists: luciferase reporter qHTS assay (AID 1671199); also: nearly all actives have a fitted effect of over 50% in size; also: potency is read from the fitted curve at half-maximal effect
Outline: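 P450-Glo CYP1A2, 1536-well qHTS: enzyme/proluciferin substrate + cpd (DMSO), 10 min RT; NADPH regen, 1 h RT; detection reagent, 20 min; luminescence, RLU.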

[17] = molecular target: Voltage-gated inwardly rectifying potassium channel KCNH2 (Homo sapiens) (UniProt Q12809); experiment: Human Ether-a-go-go-Related Gene (hERG) channel small molecule antagonists: fluorescence cell-based qHTS assay (AID 1671200)
Outline: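 hERG-U2OS cells plated overnight at 37 C, loaded with FluxOR II dye 1 h at RT in dark; after 10 min, thallium stimulus added. Fluorescence (480/540 nm) read kinetically for 2 min at 1 s intervals.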

[18] = molecular target: Cytochrome P450 3A4 (Homo sapiens) (UniProt P08684); experiment: Cytochrome P450 Family 3 Subfamily A Member 4 (CYP3A4) small molecule antagonists: luciferase reporter qHTS assay (AID 1671201)
Outline: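 P450-Glo CYP3A4 luminescent assay: compounds preincubated 10 min at room temperature with enzyme and proluciferin substrate, NADPH regeneration added, 1 h room-temperature reaction, stopped with luciferin detection reagent; luminescence read after 20 min. Ketoconazole positive control.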

[19] = molecular target: Cytochrome P450 2D6 (Homo sapiens) (UniProt P10635); experiment: Cytochrome P450 Family 2 Subfamily D Member 6 (CYP2D6) small molecule antagonists: luciferase reporter qHTS assay (AID 1671196)
Outline: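 Read-out is luminescence from luciferin formed by CYP2D6 turnover of a proluciferin substrate, recorded as relative luminescence units. Reactions ran 1 h at room temperature after NADPH regeneration solution was added.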

[20] = molecular target: Nuclear receptor subfamily 1 group I member 2 (Rattus norvegicus) (UniProt Q9R1A7); experiment: Rat pregnane X receptor (rPXR) activation by small molecules, qHTS assay (AID 1346983); settings: rPXR luciferase reporter cells, One-Glo luminescence, 24 h; active compounds read high; also: nearly all actives have a fitted effect of over 20% in size
Outline: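 Cell-based rPXR luciferase reporter assay, 2,000 cells per well, rested 5hr at 37 C before compound addition in DMSO, then 24 hr at 37 C. One-Glo reagent was added and luminescence read after 30 min at room temperature.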
% is scaled to controls: 0 for no effect and ±100 for the full control effect.

Cytochrome P450 1A2 (Homo sapiens), sequence (P05177 whole entry, looked up): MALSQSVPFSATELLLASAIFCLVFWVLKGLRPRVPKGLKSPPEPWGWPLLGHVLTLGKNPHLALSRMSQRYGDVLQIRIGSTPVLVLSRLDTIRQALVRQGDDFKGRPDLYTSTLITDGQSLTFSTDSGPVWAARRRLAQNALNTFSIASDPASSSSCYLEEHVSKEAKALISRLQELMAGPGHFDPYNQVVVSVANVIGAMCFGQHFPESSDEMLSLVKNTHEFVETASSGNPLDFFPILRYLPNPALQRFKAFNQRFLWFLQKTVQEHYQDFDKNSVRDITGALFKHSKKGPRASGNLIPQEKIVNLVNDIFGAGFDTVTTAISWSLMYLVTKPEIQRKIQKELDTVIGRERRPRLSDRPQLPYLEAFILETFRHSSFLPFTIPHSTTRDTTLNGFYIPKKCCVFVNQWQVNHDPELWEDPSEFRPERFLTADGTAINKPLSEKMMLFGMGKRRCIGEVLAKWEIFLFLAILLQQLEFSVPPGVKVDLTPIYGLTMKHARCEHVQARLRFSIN
Voltage-gated inwardly rectifying potassium channel KCNH2 (Homo sapiens), sequence (Q12809 whole entry, looked up): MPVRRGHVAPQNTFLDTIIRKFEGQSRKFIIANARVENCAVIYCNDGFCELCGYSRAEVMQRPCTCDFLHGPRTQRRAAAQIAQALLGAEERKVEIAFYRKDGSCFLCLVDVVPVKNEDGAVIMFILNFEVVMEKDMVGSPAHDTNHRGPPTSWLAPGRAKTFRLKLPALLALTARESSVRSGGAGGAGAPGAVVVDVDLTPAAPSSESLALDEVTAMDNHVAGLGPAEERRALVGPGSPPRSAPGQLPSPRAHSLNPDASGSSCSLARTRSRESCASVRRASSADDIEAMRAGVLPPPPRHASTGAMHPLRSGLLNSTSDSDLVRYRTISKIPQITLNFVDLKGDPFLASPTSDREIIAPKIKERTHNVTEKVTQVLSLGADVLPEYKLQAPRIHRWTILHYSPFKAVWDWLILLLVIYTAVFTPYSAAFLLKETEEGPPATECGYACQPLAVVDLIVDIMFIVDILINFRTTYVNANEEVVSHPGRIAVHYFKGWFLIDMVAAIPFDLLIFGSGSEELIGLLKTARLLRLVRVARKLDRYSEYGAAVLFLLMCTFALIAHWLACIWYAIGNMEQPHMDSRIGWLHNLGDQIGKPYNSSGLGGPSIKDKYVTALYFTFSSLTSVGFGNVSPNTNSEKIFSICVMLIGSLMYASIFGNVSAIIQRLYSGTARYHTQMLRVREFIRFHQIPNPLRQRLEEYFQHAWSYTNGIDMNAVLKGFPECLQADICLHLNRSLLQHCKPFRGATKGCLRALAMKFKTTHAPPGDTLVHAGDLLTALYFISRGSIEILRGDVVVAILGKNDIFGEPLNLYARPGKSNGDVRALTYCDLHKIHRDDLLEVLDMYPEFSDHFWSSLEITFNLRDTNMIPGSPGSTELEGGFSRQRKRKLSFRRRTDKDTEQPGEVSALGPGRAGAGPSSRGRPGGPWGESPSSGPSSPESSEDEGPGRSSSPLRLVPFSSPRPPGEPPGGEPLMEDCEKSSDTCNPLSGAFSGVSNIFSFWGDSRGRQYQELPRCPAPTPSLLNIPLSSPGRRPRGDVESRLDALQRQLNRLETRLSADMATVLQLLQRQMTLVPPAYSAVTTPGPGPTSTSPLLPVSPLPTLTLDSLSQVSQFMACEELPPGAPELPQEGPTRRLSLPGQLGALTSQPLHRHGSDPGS
Thyrotropin-releasing hormone receptor (Homo sapiens), sequence (P34981 whole entry, looked up): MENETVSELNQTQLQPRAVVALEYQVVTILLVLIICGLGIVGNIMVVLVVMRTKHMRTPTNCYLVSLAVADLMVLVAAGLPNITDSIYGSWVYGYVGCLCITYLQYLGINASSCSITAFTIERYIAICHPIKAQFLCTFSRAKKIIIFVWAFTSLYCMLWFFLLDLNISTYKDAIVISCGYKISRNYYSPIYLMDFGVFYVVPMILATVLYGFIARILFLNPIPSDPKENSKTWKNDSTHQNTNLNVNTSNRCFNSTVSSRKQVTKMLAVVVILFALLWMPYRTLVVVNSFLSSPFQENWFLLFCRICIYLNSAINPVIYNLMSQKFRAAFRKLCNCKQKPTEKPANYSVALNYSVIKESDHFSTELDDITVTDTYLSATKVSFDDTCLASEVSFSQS
Nuclear receptor subfamily 1 group I member 2 (Homo sapiens), sequence (O75469 whole entry, looked up): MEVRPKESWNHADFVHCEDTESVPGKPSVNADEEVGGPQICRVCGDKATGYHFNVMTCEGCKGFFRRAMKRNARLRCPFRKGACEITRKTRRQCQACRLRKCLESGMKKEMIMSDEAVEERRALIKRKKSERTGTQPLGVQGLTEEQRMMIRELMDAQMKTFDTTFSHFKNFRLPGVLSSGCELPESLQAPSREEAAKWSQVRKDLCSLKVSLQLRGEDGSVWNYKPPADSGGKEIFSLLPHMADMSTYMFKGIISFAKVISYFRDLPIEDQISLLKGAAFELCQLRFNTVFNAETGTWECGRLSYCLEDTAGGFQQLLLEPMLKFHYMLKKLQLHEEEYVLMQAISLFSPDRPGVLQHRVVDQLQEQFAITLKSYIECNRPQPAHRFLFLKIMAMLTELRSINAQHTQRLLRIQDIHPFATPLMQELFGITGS
Cytochrome P450 2D6 (Homo sapiens), sequence (P10635 whole entry, looked up): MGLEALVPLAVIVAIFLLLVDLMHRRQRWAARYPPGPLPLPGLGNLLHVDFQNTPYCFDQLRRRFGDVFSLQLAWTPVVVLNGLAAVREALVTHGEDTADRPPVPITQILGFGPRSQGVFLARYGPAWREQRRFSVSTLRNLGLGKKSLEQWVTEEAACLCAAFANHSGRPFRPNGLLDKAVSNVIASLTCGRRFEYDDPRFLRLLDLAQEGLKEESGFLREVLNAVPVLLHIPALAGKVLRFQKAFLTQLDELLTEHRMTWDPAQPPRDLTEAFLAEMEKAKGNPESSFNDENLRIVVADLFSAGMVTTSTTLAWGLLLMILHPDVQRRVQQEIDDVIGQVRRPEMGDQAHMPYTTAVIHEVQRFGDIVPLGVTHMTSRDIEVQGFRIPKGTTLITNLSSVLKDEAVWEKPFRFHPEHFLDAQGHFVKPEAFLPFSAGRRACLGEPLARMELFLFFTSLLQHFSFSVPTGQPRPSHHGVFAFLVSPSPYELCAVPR
Cytochrome P450 3A4 (Homo sapiens), sequence (P08684 whole entry, looked up): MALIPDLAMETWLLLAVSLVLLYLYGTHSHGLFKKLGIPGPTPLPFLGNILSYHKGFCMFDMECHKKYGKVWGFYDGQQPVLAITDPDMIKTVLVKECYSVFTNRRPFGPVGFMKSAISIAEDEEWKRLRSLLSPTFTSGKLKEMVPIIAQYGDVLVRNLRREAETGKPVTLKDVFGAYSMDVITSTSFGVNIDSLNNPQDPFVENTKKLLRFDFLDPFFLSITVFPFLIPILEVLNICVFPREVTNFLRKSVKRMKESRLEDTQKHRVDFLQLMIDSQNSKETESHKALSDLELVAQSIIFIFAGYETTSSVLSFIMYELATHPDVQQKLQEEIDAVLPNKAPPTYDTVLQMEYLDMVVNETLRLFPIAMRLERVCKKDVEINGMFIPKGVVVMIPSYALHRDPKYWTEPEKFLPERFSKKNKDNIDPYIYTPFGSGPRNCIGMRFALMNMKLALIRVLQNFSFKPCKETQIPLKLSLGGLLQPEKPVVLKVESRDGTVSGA
Cytochrome P450 2C19 (Homo sapiens), sequence (P33261 whole entry, looked up): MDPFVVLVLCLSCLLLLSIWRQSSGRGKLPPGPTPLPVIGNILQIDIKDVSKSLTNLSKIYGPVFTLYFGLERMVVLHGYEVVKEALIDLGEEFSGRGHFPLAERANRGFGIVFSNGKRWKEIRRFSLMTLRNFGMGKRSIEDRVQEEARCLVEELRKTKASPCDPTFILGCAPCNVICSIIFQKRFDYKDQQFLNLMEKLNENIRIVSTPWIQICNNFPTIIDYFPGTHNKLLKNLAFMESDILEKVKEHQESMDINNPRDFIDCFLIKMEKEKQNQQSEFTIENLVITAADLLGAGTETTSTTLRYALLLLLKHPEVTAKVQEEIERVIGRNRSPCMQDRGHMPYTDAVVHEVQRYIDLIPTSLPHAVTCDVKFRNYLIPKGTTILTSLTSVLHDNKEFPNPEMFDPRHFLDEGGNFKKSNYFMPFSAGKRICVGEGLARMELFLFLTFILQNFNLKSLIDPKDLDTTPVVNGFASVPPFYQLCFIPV
Cytochrome P450 2C9 (Homo sapiens), sequence (P11712 whole entry, looked up): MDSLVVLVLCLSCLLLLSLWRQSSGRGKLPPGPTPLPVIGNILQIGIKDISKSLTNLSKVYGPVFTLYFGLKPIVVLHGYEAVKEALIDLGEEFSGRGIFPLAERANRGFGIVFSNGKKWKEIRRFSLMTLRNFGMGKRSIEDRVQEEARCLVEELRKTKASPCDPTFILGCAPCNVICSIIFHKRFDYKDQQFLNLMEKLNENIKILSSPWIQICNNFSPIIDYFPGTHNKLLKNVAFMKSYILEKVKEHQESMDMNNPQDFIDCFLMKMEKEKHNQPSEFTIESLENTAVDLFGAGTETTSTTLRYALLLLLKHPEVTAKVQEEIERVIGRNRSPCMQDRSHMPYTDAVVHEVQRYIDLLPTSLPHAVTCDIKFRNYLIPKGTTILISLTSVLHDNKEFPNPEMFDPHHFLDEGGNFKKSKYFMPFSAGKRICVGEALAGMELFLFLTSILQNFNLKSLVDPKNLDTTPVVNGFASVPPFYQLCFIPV
Nuclear receptor subfamily 1 group I member 2 (Rattus norvegicus), sequence (Q9R1A7 whole entry, looked up): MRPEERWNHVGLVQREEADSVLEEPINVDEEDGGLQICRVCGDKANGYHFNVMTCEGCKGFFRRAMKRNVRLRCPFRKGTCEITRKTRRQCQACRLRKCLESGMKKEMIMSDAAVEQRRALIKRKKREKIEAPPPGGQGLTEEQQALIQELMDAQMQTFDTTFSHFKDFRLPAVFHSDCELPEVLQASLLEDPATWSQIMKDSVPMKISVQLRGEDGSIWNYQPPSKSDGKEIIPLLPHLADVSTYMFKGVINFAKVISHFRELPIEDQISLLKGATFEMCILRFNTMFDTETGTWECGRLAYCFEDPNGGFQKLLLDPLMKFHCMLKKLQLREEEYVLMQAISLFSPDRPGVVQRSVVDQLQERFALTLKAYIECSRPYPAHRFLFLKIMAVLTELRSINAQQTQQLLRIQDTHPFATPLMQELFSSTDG

CC(C)(C)NC[C@H](O)COc1cccc2c1CCCC2=O
inactive: outcome [1] | outcome [2] | outcome [3] | outcome [4] | outcome [5] | outcome [6] | outcome [7] | Potency [8] | outcome [9] | outcome [10] | Potency [11] | Potency [12] | Potency [13] | Potency [14] | Potency [15] | Potency [16] | Potency [17] | Potency [18]

COC(=O)c1ccccc1C(=O)O
inactive: outcome [1] | outcome [2] | outcome [3] | outcome [4] | outcome [5] | outcome [6] | outcome [7] | Potency [8] | outcome [9] | outcome [10] | Potency [11] | Potency [19] | Potency [16]

CCCCOC(=O)C(C)O (stereo not drawn)
inactive: outcome [1] | outcome [2] | outcome [3] | outcome [4] | outcome [5] | outcome [6] | outcome [7] | Potency [8] | outcome [9] | outcome [10] | Potency [11] | Potency [19] | Potency [14] | Potency [15] | Potency [16] | Potency [18]

CCCCCCCCCOC(=O)c1ccccc1C(=O)OCCCCCCCCC
inactive: outcome [1] | outcome [2] | outcome [3] | outcome [4] | outcome [5] | outcome [6] | outcome [7] | Potency [8] | outcome [9] | outcome [10] | Potency [17]
active: Potency [11] 19.3 µM | Potency [14] 39.8 µM | Potency [15] 39.8 µM | Potency [16] 35.5 µM

CO[Si](CCCn1c(=O)n(CCC[Si](OC)(OC)OC)c(=O)n(CCC[Si](OC)(OC)OC)c1=O)(OC)OC
inactive: outcome [1] | outcome [2] | outcome [3] | outcome [4] | outcome [5] | outcome [6] | outcome [7] | Potency [8] | outcome [9] | outcome [10] | Potency [11] | Potency [19] | Potency [14] | Potency [15] | Potency [16]

NC(=O)[C@@H]1CSSCCC(=O)N[C@@H](CCCCN=C(N)N)C(=O)NCC(=O)N[C@@H](CC(=O)O)C(=O)N[C@@H](Cc2c[nH]c3ccccc23)C(=O)N2CCC[C@H]2C(=O)N1 ([Mpa][hArg]GDWPC-NH2; disulfide 1-7)
active: Potency [8] 10.6 µM
inactive: outcome [1] | outcome [2] | outcome [3] | outcome [4] | outcome [5] | outcome [6] | outcome [7] | outcome [9] | outcome [10] | Potency [11] | Potency [12] | Potency [13] | Potency [14] | Potency [15] | Potency [17] | Potency [18]

OC[C@@H](O)C(O)[C@@H](O)CO (stereo partly drawn)
active: Potency [14] 40.4 µM
inactive: outcome [1] | outcome [2] | outcome [3] | outcome [4] | outcome [5] | outcome [6] | outcome [7] | Potency [8] | outcome [9] | outcome [10] | Potency [11] | Potency [19] | Potency [16] | Potency [17] | Potency [18]

CN(C)CCOC(=O)C(c1ccccc1)C1(O)CCCC1 (stereo not drawn)
inactive: outcome [1] | outcome [2] | outcome [3] | outcome [4] | outcome [5] | outcome [6] | outcome [7] | Potency [8] | outcome [9] | outcome [10] | Potency [11] | max activation [20] 3.01% | Potency [12] | Potency [13] | Potency [15] | Potency [16] | Potency [17] | Potency [18]
